We go through 3 compounds from PubChem BioAssay (EPA / NIEHS).

Read-out in assay [1]: Transforming growth factor beta 1 (TGFb1), TGFB1 (gene 7040)
Briefly: BSK_KF3CT_TGFb1: BioMAP Diversity Plus: KF3CT Assay for Transforming growth factor beta 1 (TGFb1) Biomarker Activity (AID 2283072). The following applies: primary human keratinocytes with fibroblasts; actives raise or lower the signal. In outline:
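ELISA quantifies TGF-b1 at 24 h post-dose in a primary human skin co-culture of keratinocytes and fibroblasts, with gain or loss judged against DMSO. Parallel SRB total-protein staining flags overt cytotoxicity.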

Read-out in assay [2]: Matrix Metallopeptidase 9 (MMP9), MMP9 (gene 4318)
As to the kind of experiment: BSK_KF3CT_MMP9: BioMAP Diversity Plus: KF3CT Assay for Matrix Metallopeptidase 9 (MMP9) Biomarker Activity (AID 2283074). The following applies: primary human keratinocytes with fibroblasts; actives raise or lower the signal. The method, boiled down:
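ELISA read-out of MMP-9 at 24 h post-dosing in a co-culture of human skin keratinocytes and foreskin fibroblasts. Gain or loss of signal was fitted in both directions against DMSO.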

Read-out in assay [3]: urokinase plasminogen activator (uPA), PLAU (gene 5328)
Briefly: BSK_KF3CT_uPA: BioMAP Diversity Plus: KF3CT Assay for urokinase plasminogen activator (uPA) Biomarker Activity (AID 2283075). The note with it: primary human keratinocytes with fibroblasts; actives raise or lower the signal. The method, boiled down:
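Skin co-culture (keratinocytes + foreskin fibroblasts), human primary; 24 h post-dose; uPA by ELISA; gain/loss fit vs DMSO baseline.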

Read-out in assay [4]: CD40, CD40 (gene 958)
As to the kind of experiment: BSK_LPS_CD40: BioMAP Diversity Plus: LPS Assay for CD40 Biomarker Activity (AID 2283076). The note with it: primary human HUVEC with PBMC; actives raise or lower the signal. In outline:
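Primary human umbilical vein endothelial cells co-cultured with peripheral blood mononuclear cells, LPS-stimulated, were dosed with chemical and read 24 h later. CD40 levels were measured by ELISA and fitted bidirectionally against DMSO as negative control and baseline.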

Read-out in assay [5]: E-selectin (Homo sapiens) (UniProt P16581)
Briefly: BSK_LPS_Eselectin: BioMAP Diversity Plus: LPS Assay for Eselectin Biomarker Activity (AID 2283077). The following applies: primary human HUVEC with PBMC; actives raise or lower the signal. In outline: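 Human umbilical vein endothelial cells co-cultured with peripheral blood mononuclear cells under LPS stimulation; E-selectin measured by ELISA 24 h after chemical dosing. Activity fitted bidirectionally against DMSO as negative control and baseline.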

Read-out in assay [6]: Interleukin-8 (IL8), CXCL8 (gene 3576)
Briefly: BSK_LPS_IL8: BioMAP Diversity Plus: LPS Assay for Interleukin-8 (IL8) Biomarker Activity (AID 2283078). The note with it: primary human HUVEC with PBMC; actives raise or lower the signal. The method, boiled down:
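Human umbilical vein endothelial cells co-cultured with PBMC were stimulated with LPS; IL-8 levels were measured by ELISA 24 h after chemical dosing. Activity was fitted bidirectionally against DMSO as negative control and baseline.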

A short description of assay [7]: BSK_LPS_SRB: Viability Assessment in the BioMAP Diversity Plus: LPS Assay (AID 2283079).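 Further: total protein by sulforhodamine B absorbance as a cytotoxicity measure; measured one day after compound addition.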 The following applies: primary human HUVEC with PBMC. The method, boiled down: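 Human umbilical vein endothelial cells co-cultured with PBMC (LPS system) were dosed for 24 h. Total protein was stained with 0.1% sulforhodamine B after 10% TCA fixation, read at 560 nm, and fitted bidirectionally against DMSO baseline.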

Read-out in assay [8]: Interleukin-1 alpha (IL1a), IL1A (gene 3552)
As to the kind of experiment: BSK_LPS_IL1a: BioMAP Diversity Plus: LPS Assay for Interleukin-1 alpha (IL1a) Biomarker Activity (AID 2283080). The following applies: primary human HUVEC with PBMC; actives raise or lower the signal. The method, boiled down:
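Human umbilical vein endothelial cells co-cultured with peripheral blood mononuclear cells were LPS-stimulated and exposed to test chemicals for 24 h. IL-1 alpha was quantified by ELISA, with bidirectional curve fitting against DMSO as the negative control and baseline.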

Read-out in assay [9]: Monocyte Chemoattractant Protein-1 (MCP1), CCL2 (gene 6347)
Briefly: BSK_LPS_MCP1: BioMAP Diversity Plus: LPS Assay for Monocyte Chemoattractant Protein-1 (MCP1) Biomarker Activity (AID 2283081). The following applies: primary human HUVEC with PBMC; actives raise or lower the signal. The method, boiled down: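 HUVEC plus PBMC co-culture (human primary cells, LPS system) exposed to test chemical for 24 h; MCP-1 measured by ELISA. Bidirectional curve fitting against DMSO baseline; parallel SRB total-protein staining flags overt cytotoxicity.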

Assay [10] in a line: BSK_LPS_PGE2: BioMAP Diversity Plus: LPS Assay for Prostaglandin E2 (PGE2) Biomarker Activity (AID 2283082). The following applies: primary human HUVEC with PBMC; actives raise or lower the signal. In outline:
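PGE2 release measured by ELISA in an LPS-activated co-culture of human umbilical vein endothelial cells and peripheral blood mononuclear cells, read at 24 h post-dosing. DMSO served as baseline for bidirectional curve fitting.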

Read-out in assay [11]: Macrophage colony-stimulating factor (MCSF), CSF1 (gene 1435)
As to the kind of experiment: BSK_LPS_MCSF: BioMAP Diversity Plus: LPS Assay for Macrophage colony-stimulating factor (MCSF) Biomarker Activity (AID 2283083). The following applies: primary human HUVEC with PBMC; actives raise or lower the signal. In outline: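 Human umbilical vein endothelial cells co-cultured with peripheral blood mononuclear cells were exposed to compound for 24 h. M-CSF levels were measured by ELISA, and bidirectional curve fitting used DMSO as the negative control and baseline.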

Read-out in assay [12]: Tissue Factor, F3 (gene 2152)
As to the kind of experiment: BSK_LPS_TissueFactor: BioMAP Diversity Plus: LPS Assay for Tissue Factor Biomarker Activity (AID 2283084). The following applies: primary human HUVEC with PBMC; actives raise or lower the signal. In outline: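 Human umbilical vein endothelial cells co-cultured with peripheral blood mononuclear cells were dosed and stimulated with LPS. Cell-surface CD142 was quantified by ELISA at 24 h. Activity was fitted bidirectionally against DMSO baseline.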

Read-out in assay [13]: Tumor necrosis factor (Homo sapiens) (UniProt P01375)
As to the kind of experiment: BSK_LPS_TNFa: BioMAP Diversity Plus: LPS Assay for Tumour Necrosis Factor alpha (TNFa) Biomarker Activity (AID 2283085). The following applies: primary human HUVEC with PBMC; actives raise or lower the signal. The method, boiled down: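 TNFa was quantified by ELISA in LPS-activated co-cultures of human endothelial cells and PBMC, 24 h post-dosing. Both increases and decreases versus DMSO were fitted.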

Read-out in assay [14]: Vascular cell adhesion molecule 1 (VCAM1), VCAM1 (gene 7412)
Briefly: BSK_LPS_VCAM1: BioMAP Diversity Plus: LPS Assay for Vascular cell adhesion molecule 1 (VCAM1) Biomarker Activity (AID 2283086). The note with it: primary human HUVEC with PBMC; actives raise or lower the signal. The method, boiled down:
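VCAM-1 quantified by ELISA in an LPS-activated co-culture of human endothelial cells and peripheral blood mononuclear cells, read 24 h post-treatment. Fitted in both directions versus DMSO; parallel SRB staining flags overt cytotoxicity.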

Read-out in another assay: CD38, CD38 (gene 952)
Briefly: BSK_SAg_CD38: BioMAP Diversity Plus: SAg Assay for CD38 Biomarker Activity (AID 2283087). The note with it: primary human HUVEC with PBMC; actives raise or lower the signal. The method, boiled down:
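CD38 quantified by ELISA (fluorescence) in a superantigen-activated endothelial cell–PBMC co-culture at 24 h post-dose. Activity fitted in both directions relative to DMSO; parallel SRB and Alamar Blue cytotoxicity read-outs.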

Read-out in assay [15]: CD40, CD40 (gene 958)
Briefly: BSK_SAg_CD40: BioMAP Diversity Plus: SAg Assay for CD40 Biomarker Activity (AID 2283088). The following applies: primary human HUVEC with PBMC; actives raise or lower the signal. In outline:
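Human umbilical vein endothelial cells co-cultured with PBMC; CD40 levels measured by ELISA with fluorescence read-out 24 h after chemical dosing. Gain or loss of signal fitted bidirectionally against DMSO baseline.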

Read-out in another assay: CD69, CD69 (gene 969)
As to the kind of experiment: BSK_SAg_CD69: BioMAP Diversity Plus: SAg Assay for CD69 Biomarker Activity (AID 2283089). The note with it: primary human HUVEC with PBMC; actives raise or lower the signal. The method, boiled down: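 Primary human vascular co-culture (umbilical vein endothelium with peripheral blood mononuclear cells) exposed to test chemical for 24 h. CD69 levels quantified by fluorescence ELISA; DMSO served as negative control for bidirectional fitting.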

Read-out in assay [16]: Monocyte Chemoattractant Protein-1 (MCP1), CCL2 (gene 6347)
Briefly: BSK_SAg_MCP1: BioMAP Diversity Plus: SAg Assay for Monocyte Chemoattractant Protein-1 (MCP1) Biomarker Activity (AID 2283090). The note with it: primary human HUVEC with PBMC; actives raise or lower the signal. In outline:
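Values derive from bidirectional fitting of ELISA-measured MCP1 against DMSO controls. Readings were taken 24 h after dosing human vascular endothelial cells co-cultured with peripheral blood mononuclear cells under superantigen stimulation.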

Read-out in assay [17]: E-selectin (Homo sapiens) (UniProt P16581)
Briefly: BSK_SAg_Eselectin: BioMAP Diversity Plus: SAg Assay for Eselectin Biomarker Activity (AID 2283091). The following applies: primary human HUVEC with PBMC; actives raise or lower the signal. The method, boiled down: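 HUVEC co-cultured with PBMC, compound dosed then read at 24 h; E-selectin measured by ELISA. Activity fitted bidirectionally against DMSO as negative control and baseline.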

Read-out in assay [18]: C-C motif chemokine 2 (Homo sapiens) (UniProt P13500)
Briefly: BSK_KF3CT_MCP1: BioMAP Diversity Plus: KF3CT Assay for Monocyte Chemoattractant Protein 1 (MCP1/CCL2) Biomarker Activity (AID 2283073). The note with it: primary human keratinocytes with fibroblasts; actives raise or lower the signal. In outline:
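Human keratinocyte plus foreskin fibroblast primary co-culture exposed to chemical for 24 h. MCP-1 levels measured by ELISA. Bidirectional curve fitting relative to DMSO negative control as baseline.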

Calls of active or inactive are those of the source. How the source made its calls: active means hit-call score of the fitted dose curve at least 0.9, where 1 is the maximum; inactive means score below 0.9.

Sequence of E-selectin (Homo sapiens) (P16581 whole entry, looked up): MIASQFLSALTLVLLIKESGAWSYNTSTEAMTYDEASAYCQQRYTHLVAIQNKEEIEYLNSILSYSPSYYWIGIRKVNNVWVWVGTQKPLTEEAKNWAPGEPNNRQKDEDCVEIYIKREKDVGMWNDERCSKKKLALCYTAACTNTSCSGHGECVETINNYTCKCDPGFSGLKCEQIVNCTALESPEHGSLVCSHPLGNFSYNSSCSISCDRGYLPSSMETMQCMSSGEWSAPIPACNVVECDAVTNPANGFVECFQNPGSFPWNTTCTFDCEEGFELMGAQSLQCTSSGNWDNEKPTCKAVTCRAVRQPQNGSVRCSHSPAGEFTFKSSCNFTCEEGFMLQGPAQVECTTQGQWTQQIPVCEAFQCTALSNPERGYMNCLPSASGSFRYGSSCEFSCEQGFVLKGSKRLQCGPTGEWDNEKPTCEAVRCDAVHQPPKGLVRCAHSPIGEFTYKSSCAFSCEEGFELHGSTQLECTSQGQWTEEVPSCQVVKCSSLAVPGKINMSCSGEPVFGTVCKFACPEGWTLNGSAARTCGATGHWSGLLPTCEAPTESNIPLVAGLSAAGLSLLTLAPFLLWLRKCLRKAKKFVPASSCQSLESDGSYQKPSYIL
Sequence of Tumor necrosis factor (Homo sapiens) (P01375 whole entry, looked up): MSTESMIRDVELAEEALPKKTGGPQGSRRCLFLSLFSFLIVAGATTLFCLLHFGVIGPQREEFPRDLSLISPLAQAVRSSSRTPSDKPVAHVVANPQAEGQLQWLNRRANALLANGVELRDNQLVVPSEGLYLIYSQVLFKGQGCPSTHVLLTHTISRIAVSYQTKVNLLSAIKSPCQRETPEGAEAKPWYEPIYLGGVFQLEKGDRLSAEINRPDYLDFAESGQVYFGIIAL

A word on the AC50: it is the concentration at which the activity in the assay is half-maximal. Take `Cc1cc(C)nc(Nc2ccccc2)n1`: the outcome in assay [1] is “inactive”; in [2], “inactive”; in assay [3] it was “inactive”; in the assay with CD40, CD40 (gene 958) [4], “inactive”; in assay [5] it was “inactive”; in [7], “inactive”. In addition, the result in assay [8], in [9], in [10], in assay [11], in assay [12] and in assay [13] was inactive. The outcome in assay [14] is “inactive”; with CD40, CD40 (gene 958) [15], “inactive”; with CD69, CD69 (gene 969), “inactive”; in assay [16], “inactive”. In addition, the AC50 in [6] is 26.8 µM (active); with CD38, CD38 (gene 952), 20 µM (active); in [17], 20 µM (active).
On to `Clc1cccc(C(Cl)(Cl)Cl)n1`, for which the outcome in assay [1] was “inactive”; in assay [18], “inactive”; in [2] it was “inactive”; in [3], “inactive”; in the assay with CD40, CD40 (gene 958) [4] it was “inactive”; in assay [5], “inactive”. Moreover, the outcome in assay [6], in assay [7], in assay [8], in [9], in assay [10] and in assay [11] was inactive. Also, the outcome in assay [12] was “inactive”; in assay [13] it was “inactive”; in assay [14], “inactive”; with CD38, CD38 (gene 952) it was “inactive”; with CD40, CD40 (gene 958) [15], “inactive”; in the assay with CD69, CD69 (gene 969), “inactive”. Also, the result in [16] and in assay [17] was inactive.
For the compound `Nc1cnn(-c2ccccc2)c(=O)c1Cl`, the outcome was “inactive” in assay [1]; “inactive” in [2]; “inactive” in [3]; “inactive” in the assay with CD40, CD40 (gene 958) [4]; “inactive” in [5]; “inactive” in [6]. Also, the result in [7], in assay [8], in assay [9], in assay [10], in assay [11] and in [12] was inactive. In addition, the outcome in assay [13] is “inactive”; in assay [14] it was “inactive”; in the assay with CD38, CD38 (gene 952), “inactive”; with CD40, CD40 (gene 958) [15], “inactive”; with CD69, CD69 (gene 969), “inactive”; in assay [16] it was “inactive”. Further, the outcome in [17] was inactive.
